HIV Env fusion: HIV envelope-mediated fusion inhibition. HeLa-JRFL Env/CEM21 cell fusion, luciferase. inhibition, % at 12.3 µM. actives 1.1% (n = 360,000). AID 651610;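 active means mean replicate inhibition score of at least 50 and every replicate individually at or above 50; inconclusive means only one of the two criteria met; inactive means mean below 50 and not all replicates reaching 50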
GSIS activator: primary screen for activators of insulin secretion dependent on glucose, INS-1E cells, GLuc reporter luminescence; AID 743287; actives 0.61% (n = 370,000); INS-1E GLuc reporter insulin secretion, 2-3 h; activation, % at 16.6 µM;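 active means lowest replicate activation of at least 40%, so every replicate reaches that level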
F508del corr: CFTR F508del correction in bronchial cells. AID 720511. actives 0.36% (n = 350,000). activity (quench increase), % at 7.58 µM. CFBE cells, YFP halide quenching; stimulated with forskolin plus potentiator P3; % fluorescence drop versus neutral controls;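 active means mean added fluorescence quench of at least 8% versus neutral control, with both replicates also reaching 8%; inconclusive means only one of the mean or replicate conditions met; inactive means mean below 8% and not both replicates reaching 8%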;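 further: cells transiently co-express mutant CFTR-F508del with the halide-sensitive YFP; corrector assay measuring rescue of mutant channel to the surface after 24 h compound exposure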
PAX8 inh HTS: PAX8 transcriptional activity inhibition | actives 1.2% (n = 360,000) | AID 652154 | inhibition, % at 12.6 µM | RMG-I TPO-luciferase reporter, SteadyGlo, 24 h;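 active means mean replicate inhibition at least 60% with every replicate also reaching 60%; inconclusive means only one of the two criteria is met; inactive means mean below 60% and not all replicates reaching 60%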;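 further: luciferase light reporting Pax8 driven TPO promoter activity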
PGC1a acetyl inh: PGC1a acetylation modulation, inhibitor mode | U2OS PGC1a acetylation, AlphaScreen anti-acetyl-lysine; with virally co-expressed GCN5 acetyltransferase | inhibition, % at 15.6 µM | actives 0.17% (n = 350,000) | AID 651687;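 active means every replicate shows inhibition of at least 40%; inconclusive means mean inhibition at least 40% but some replicate below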
EWS-Fli inh: inhibitors of EWS/Fli oncoprotein transcriptional activity. A673 NR0B1-luciferase reporter, viability-normalised. inhibition, % at 12.6 µM. actives 0.67% (n = 350,000). AID 651661;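 active means mean inhibition of at least 50% after viability correction, with every replicate also passing that limit; inconclusive means mean reaches 50% but only one of two replicates passes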;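 further: firefly luciferase signal divided by Alamar Blue viability fluorescence both relative to DMSO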
Each line names hits and unclear results; the compound was inactive in the other large screens; [ ] = dose if it differs, or a comment. Only some compounds are listed: those with a hit (about 2.7% of all), similar ones and a draw of the others.

CCOc1ccc(C(=O)OCC(=O)NC2CCCC2)cc1OCC	GSIS activator 41
Cc1ccc(-c2nn(-c3ccccc3)cc2CO)cc1	none
CCOc1cc2c3c(c1)C(C)CC(C)(C)N3C(=O)C2=O (stereo not given)	HIV Env fusion 103.5 (no result: F508del corr, PAX8 inh HTS, EWS-Fli inh)
CC1(C)CN(O)CCN1O	EWS-Fli inh 73.4 (no result: F508del corr, PGC1a acetyl inh)
COc1ccc(CN2CC3(C2)[C@H](c2ccccc2)[C@@H](CO)N3CC2CCCC2)cc1	none (no result: HIV Env fusion, F508del corr, PAX8 inh HTS, PGC1a acetyl inh, EWS-Fli inh)
C/C(=N/NC(=O)C1CC1(c1ccccc1)c1ccccc1)c1cccs1 (stereo not given)	HIV Env fusion 57 (no result: PGC1a acetyl inh)
C[C@@H]1CN([C@H](C)CO)S(=O)(=O)c2ccc(C3=CCCC3)cc2O[C@H]1CN(C)Cc1ccccc1	none (no result: PAX8 inh HTS)
C#CCOCCOCCOCCNc1nc(N2CCN(C(=O)CCCCCCCCCCNC(=O)Cn3cc(C[C@@H](C)O)nn3)CC2)nc(N2CCN(C(=O)CCCCCCCCCCNC(=O)[C@@H](CCC(=O)O)n3cc(CCCCCN)nn3)CC2)n1	none (no result: GSIS activator)
Cc1sc2ncnc(N3CCC(C(=O)Nc4cc(S(C)(=O)=O)ccc4Cl)CC3)c2c1C	HIV Env fusion 91.7 (no result: PGC1a acetyl inh)
C[C@@H]1CN([C@H](C)CO)S(=O)(=O)c2ccc(C#Cc3cccc(F)c3)cc2O[C@@H]1CN(C)C(=O)NC1CCCCC1	F508del corr 10, PAX8 inh HTS 83
C[C@@H]1CN([C@@H](C)CO)C(=O)c2cc(NC(=O)CCN3CCOCC3)ccc2O[C@@H]1CN(C)S(=O)(=O)c1cn(C)cn1	none (no result: HIV Env fusion, PAX8 inh HTS)
Nn1c(-c2ccccc2)cc(-c2ccccc2)cc1=O	GSIS activator 67.3
CCN(CC)c1ccc(/C=N/NC(=O)c2cccc(S(=O)(=O)Nc3ccccc3OC)c2)c(O)c1	PAX8 inh HTS 74 (no result: PGC1a acetyl inh)
COc1ccc2c3c(n(C)c2c1)[C@H](CO)N(C(=O)Nc1ccccc1F)CC31CN(C)C1	none (no result: HIV Env fusion, PAX8 inh HTS)
CO[C@H]1CN(C)C(=O)c2cc(NC(=O)C3CCOCC3)ccc2OC[C@H](C)N(C(=O)c2ccccc2)C[C@H]1C	none (no result: HIV Env fusion, PAX8 inh HTS)
CN=c1scc(-c2ccco2)n1/N=C/c1ccc(O)c(O)c1	none
CN(C)c1ccc(-c2ccnc3c2CC(C)(C(=O)NCc2ccncc2)O3)cc1 (stereo not given)	none (no result: PGC1a acetyl inh)
CCOC(=O)N1CCN(C(=O)COc2cccc3c2CCN(Cc2ccc(F)cc2)C3=O)CC1	HIV Env fusion 57 (no result: F508del corr, EWS-Fli inh)
Cc1ccc(Cc2c(-c3ccc(C)cc3)nc3c(C)cc(Br)cn23)cc1	F508del corr 10.8 (no result: HIV Env fusion, GSIS activator)
CCc1c(Cc2ccccc2)ncn1CCc1ccccc1OC	PAX8 inh HTS 78.0 (no result: GSIS activator, PGC1a acetyl inh)
CCCNC(=O)N[C@@H]1C=C[C@@H](CC(=O)NCCc2ccccc2)O[C@H]1CO	none
COCCn1c(=NC(=O)c2ccc3c(c2)OCCO3)sc2cc(S(N)(=O)=O)ccc21	none
C[C@@H]1CN([C@H](C)CO)C(=O)c2cccc(NC(=O)Nc3ccc4c(c3)OCO4)c2O[C@@H]1CN(C)C(=O)NC1CCCCC1	none (no result: HIV Env fusion, PAX8 inh HTS)
COC(=O)[C@]12C[C@H](CC(=O)NCCC(C)C)C(=O)N(CCC3=CCCCC3)C1=C[C@H](C(C)(C)C)O[C@@H]2C	HIV Env fusion 58.9 (no result: GSIS activator, PGC1a acetyl inh)
CC1C=NC(S(=O)(=O)N2CC[C@@H]3[C@@H](CO)N(C)c4ccc(-c5cccc(F)c5)cc4[C@@H]32)=N1 (stereo not given in full)	none (no result: HIV Env fusion)
COc1cccc(S(=O)(=O)N[C@H]2CC[C@H](CC(=O)NCc3ccncc3)O[C@H]2CO)c1	none
O=C(Nc1cccc(C(F)(F)F)c1)c1csc([C@@H]2C[C@H](O)[C@@H](CO)O2)n1	none (no result: PGC1a acetyl inh)
C[C@H](CO)N1C[C@H](C)[C@@H](CN(C)S(=O)(=O)CC(F)(F)F)OCc2ccccc2-c2ccccc2C1=O	none (no result: GSIS activator)
O=C(N[C@H]1C=C[C@H](CC(=O)N2CCc3ccccc3C2)O[C@@H]1CO)C1CC1	none
COCCSc1ccccc1C(=O)Nc1cc([N+](=O)[O-])ccc1OC	F508del corr 18.2
CCCNC(=O)COC(=O)c1ccccc1C(=O)c1ccc(Cl)c([N+](=O)[O-])c1	EWS-Fli inh 54.6
N#C[C@@H]1[C@@H](c2ccccc2-c2ccccc2)[C@H](CO)N1C(=O)Cc1ccccc1	none (no result: HIV Env fusion)
COc1ccc(NC(=O)N2CC(=O)N3[C@H](CO)[C@H](c4ccc(-c5ccccc5)cc4)[C@@H]3C2)cc1	none (no result: HIV Env fusion)
COc1ccc(C)cc1-n1cnc2sc(C)c(C)c2c1=O	none
C[C@H]1CN([C@@H](C)CO)C(=O)Cc2cc(NC(=O)CCC(F)(F)F)ccc2O[C@@H]1CN(C)Cc1ccc(C(=O)Nc2ccccc2N)cc1	none (no result: HIV Env fusion)
CCSc1ccc(-c2nn(-c3ccccc3)cc2/C=C(/C#N)C(=O)NCCCOC)cc1	GSIS activator 63.9 (no result: F508del corr, PGC1a acetyl inh, EWS-Fli inh)
COc1ccccc1CN1C[C@@H]2C[C@@H](C3=Cc4cc(Cl)ccc4OC3)N3CCC[C@@]23C1=O	HIV Env fusion 67 (no result: PGC1a acetyl inh)
CNC(=O)CSc1nc(-c2ccccc2)c(-c2ccccc2)[nH]1	none (no result: GSIS activator, F508del corr, PAX8 inh HTS, EWS-Fli inh)
Cn1nnnc1Sc1ncnc2scc(-c3cc4ccccc4o3)c12	PAX8 inh HTS 90 (no result: HIV Env fusion, GSIS activator)
C[C@@H]1CN([C@@H](C)CO)C(=O)c2cccc(NC(=O)c3cnccn3)c2O[C@H]1CN(C)S(=O)(=O)c1ccc(Cl)cc1	none (no result: PAX8 inh HTS)
CCOc1ccc(S(=O)(=O)N2CCOCC2)cc1NC(=O)CSCC(=O)Nc1ccc(OC)cc1	F508del corr 20 (no result: PGC1a acetyl inh)
c1ccc2c(c1)CCN(c1nc3cc4c(cc3s1)OCCO4)C2	PAX8 inh HTS 82.1 (no result: F508del corr, EWS-Fli inh)

Screening data as filed in PubChem.
